According to the supplement of paper PMC6555819:

Tests used:
Assay in all cases: PBM binding z-score (relative to random genomic background probes); higher = stronger binding; sequences stand for … in GC…GCGATTGACAGCGTAGAATGAAGG
[1] = tested on: FXR:RXRa (NR concentration 270 nM, RXRa partner concentration 90 nM)
In short: (§1)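 Antibodies against each partner of ligand-free nuclear receptor dimers (one per run) detected binding on custom Agilent 4×180K protein-binding microarrays after 1 h incubation. The double-stranded probes had 34-nt variable regions carrying direct-repeat seeds, single-nucleotide variants, half-site ablations and random human genomic background sequences. Binding z-scores, from regression-normalized fluorescence, use the random background probes as reference.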

[2] = tested on: LXRa:RXRa (NR concentration 270 nM, RXRa partner concentration 90 nM)
In short: as §1

[3] = tested on: LXRa homodimer (NR concentration 270 nM)
In short: as §1

[4] = tested on: LXRb:RXRa (NR concentration 270 nM, RXRa partner concentration 90 nM)
In short: as §1

[5] = tested on: LXRb homodimer (NR concentration 270 nM)
In short: as §1

[6] = tested on: PPARa:RXRa (NR concentration 270 nM, RXRa partner concentration 90 nM)
In short: as §1

[7] = tested on: PPARg:RXRa (NR concentration 180 nM, RXRa partner concentration 90 nM)
In short: as §1

[8] = tested on: PPARg:RXRa 270nM:90nM, anti-RXR (NR concentration 270 nM, RXRa partner concentration 90 nM)
In short: as §1

[9] = tested on: PPARg:RXRa 30nM:10nM, anti-RXR (NR concentration 30 nM, RXRa partner concentration 10 nM)
In short: as §1

[10] = tested on: PPARg:RXRa 90nM:30nM, anti-RXR (NR concentration 90 nM, RXRa partner concentration 30 nM)
In short: as §1

[11] = tested on: PPARg:RXRa DBDmut IVT, anti-RXR (DBD mutation: RXRa K156A/R161A, NR concentration 270 nM, RXRa partner concentration 90 nM)
In short: as §1

[12] = tested on: PPARg:RXRa IVT, anti-PPARg (NR concentration 270 nM, RXRa partner concentration 90 nM)
In short: as §1

[13] = tested on: PPARg DBDmut:RXRa IVT, anti-PPARg (DBD mutation: PPARg1 K132A/R137A, NR concentration 270 nM, RXRa partner concentration 90 nM)
In short: as §1

[14] = tested on: PPARg DBDmut IVT, anti-PPARg (DBD mutation: PPARg1 K132A/R137A, NR concentration 270 nM)
In short: as §1

[15] = tested on: PPARg homodimer (NR concentration 180 nM)
In short: as §1

[16] = tested on: PXR:RXRa (NR concentration 270 nM, RXRa partner concentration 90 nM)
In short: as §1

[17] = tested on: PXR homodimer (NR concentration 270 nM)
In short: as §1

[18] = tested on: RARa:RXR (NR concentration 270 nM, RXRa partner concentration 90 nM)
In short: as §1

[19] = tested on: RARa homodimer (NR concentration 270 nM)
In short: as §1

[20] = tested on: RARb:RXRa (NR concentration 270 nM, RXRa partner concentration 90 nM)
In short: as §1

| Sequence | PBM binding z-score [1] | PBM binding z-score [2] | PBM binding z-score [3] | PBM binding z-score [4] | PBM binding z-score [5] | PBM binding z-score [6] | PBM binding z-score [7] | PBM binding z-score [8] | PBM binding z-score [9] | PBM binding z-score [10] | PBM binding z-score [11] | PBM binding z-score [12] | PBM binding z-score [13] | PBM binding z-score [14] | PBM binding z-score [15] | PBM binding z-score [16] | PBM binding z-score [17] | PBM binding z-score [18] | PBM binding z-score [19] | PBM binding z-score [20] |
| --- | --- | --- | --- | --- | --- | --- | --- | --- | --- | --- | --- | --- | --- | --- | --- | --- | --- | --- | --- | --- |
| CCTAACAGGCCAGGGTCACTCAAGCATTTCGCTT | 2.05 | 1.86 | -0.195 | 2.38 | -0.349 | 3.2 | 0.798 | 1.41 | -0.181 | 0.356 | 0.296 | 0.882 | -0.338 | -0.618 | 1.4 | 2.58 | -0.222 | 3.26 | 0.384 | 2.85 |
| TCTTGTAGATCAACAGGAGGTTTAGAAAGATCGA | -0.117 | -0.19 | -0.342 | 0.0269 | -0.559 | 0.152 | -0.195 | 0.953 | 2.59 | 1.93 | 1.64 | 0.449 | 0.726 | 0.199 | 0.11 | -0.0955 | -0.425 | 0.104 | -0.667 | -0.271 |
| GCTGCTAGGTCAACTGATGGACAGCTAAAGCTCG | 3.98 | 2.38 | -0.308 | 1.66 | 0.0379 | 3.46 | 2.8 | 2.99 | 0.269 | 1.92 | 4.96 | 4.05 | -0.737 | -0.4 | 0.547 | 1.05 | -0.677 | 1.9 | -0.785 | 4.12 |
| GCAGACAGGTGAACCGCAGGTAACTCAGGGTGGC | 0.339 | 0.437 | -0.44 | 0.125 | -1.15 | 1.77 | 0.554 | 0.309 | -0.52 | 0.0575 | 0.713 | 0.87 | -0.564 | -0.733 | -0.518 | 0.615 | -0.535 | 1.09 | -0.768 | 0.901 |
| ATCGAAAGGTCGACGAGGTGATTATACACCGTTT | 4.8 | 3.43 | 0.0538 | 2.93 | 0.337 | 4.39 | 2.85 | 3.08 | 1.22 | 2.14 | 0.604 | 1.86 | 1.29 | 0.577 | 1.31 | 3.32 | 1.07 | 3.76 | 0.346 | 3.78 |
| ATCTCTAGGAAACCAAGTTCAGTGAATGCCGAAC | 0.256 | 0.434 | 0.599 | 0.317 | 0.4 | 0.151 | -0.0218 | 0.0648 | 0.0428 | 0.082 | -0.471 | 0.0982 | 0.852 | 0.501 | 0.854 | 1.17 | 1.48 | 0.595 | 1.12 | 0.938 |
| AGAATGAGGTTATACATAGATCAGGGAAGAAAGT | 1.88 | 2.05 | 0.223 | 1.56 | 0.151 | 3.07 | 2.28 | 1.87 | 0.974 | 1.4 | 2.35 | 1.91 | 1.44 | 1.27 | 1.21 | 1.43 | 0.76 | 1.9 | 0.765 | 1.6 |
| TCGAGTAGGTTACCAATGGGGAATTCAGCTTTCT | 0.0745 | 0.417 | -0.56 | 0.355 | -0.737 | 0.977 | 0.304 | 1.2 | 0.963 | 1.18 | 3.57 | 2.58 | -0.097 | -0.739 | -0.227 | -0.148 | -1.08 | 0.0848 | -1.2 | 0.621 |
| CCTTACGGGTTAAGGTTATAGCACGGGTGGTACG | 1.55 | 1.38 | -0.0602 | 1.09 | -0.11 | 2.09 | 1.12 | 1.61 | 0.309 | 1.09 | 0.0868 | 0.867 | -0.169 | -0.202 | 0.702 | 1.16 | 0.325 | 1.85 | 0.517 | 1.8 |
| CCCACTGGGGCAAGGTTACCATAACGCACAGCCA | 0.184 | 0.769 | -0.0723 | 0.417 | -0.882 | 2.46 | 4.81 | 4.76 | 1.92 | 4.56 | 4.18 | 5.58 | 2.71 | 0.0183 | 1.07 | 0.144 | -0.536 | 1.05 | 0.0116 | 1.75 |
| CCTACTGCGCCATTCAGAGGTCATTGATCATATG | 3.32 | 4.74 | 7.35 | 4.35 | 1.54 | 3.8 | 0.615 | 1.89 | 0.275 | 0.91 | 0.443 | 1.07 | 0.596 | 0.708 | 2.61 | 4.86 | 2.44 | 4.54 | 1.18 | 3.05 |
| TCGAGTAGGTCAGTCGGGGCATTCAGCCAACATA | 1.39 | 1.09 | -0.271 | 1.55 | -0.625 | 2.56 | 2.27 | 2.87 | 1.39 | 2.2 | 4.8 | 4.74 | 0.141 | -0.71 | 1.14 | 1.71 | 0.855 | 1.47 | -0.53 | 3.03 |
| CGTCCAAGGTCAATGCTTGGTCAGTGAAAGCATT | 6.4 | 4.57 | 0.472 | 3.42 | 0.327 | 4.9 | 3.44 | 4 | 0.746 | 2.46 | 2.65 | 3.19 | -0.682 | -0.881 | 3.32 | 3.86 | 0.527 | 4.45 | 0.0669 | 5.03 |
| TCATATAGGTAATACAGATGAAAGTCGGCATCTA | 0.463 | 0.531 | 0.032 | 0.521 | 0.268 | 1.08 | 1.47 | 1.93 | 4.02 | 2.97 | 3.53 | 2.32 | 1.22 | 1.05 | 0.725 | 0.46 | 0.387 | 0.646 | 1.28 | 0.19 |
| TCATATAGGTAAAGGTCAAAGTCGAACGATATGA | 6.53 | 6.13 | 4.7 | 5.5 | 2.62 | 6.15 | 7.64 | 6.9 | 6.04 | 7.15 | 4.49 | 5.4 | 2.71 | 1.9 | 5.15 | 5.54 | 1.88 | 6.36 | 3.75 | 5.17 |
